Measurements published in the supplement of paper PMC3334620.
The full ranking holds about 33,000 sequences; the median of “E-score (-0.5 to 0.5)” is about -0.015, and the highest 2% start at about 0.3. This excerpt belongs to a sample that is enriched for the highest values.

What follows are sequences tested against T1, Abf1 (UniProt P14164) (assay: PBM E-score (8-mer binding enrichment) (E-score (-0.5 to 0.5)); higher = stronger / more preferred TF binding). Settings: protein concentration: 200 nM; construct: GST-full length.
T1 sequence: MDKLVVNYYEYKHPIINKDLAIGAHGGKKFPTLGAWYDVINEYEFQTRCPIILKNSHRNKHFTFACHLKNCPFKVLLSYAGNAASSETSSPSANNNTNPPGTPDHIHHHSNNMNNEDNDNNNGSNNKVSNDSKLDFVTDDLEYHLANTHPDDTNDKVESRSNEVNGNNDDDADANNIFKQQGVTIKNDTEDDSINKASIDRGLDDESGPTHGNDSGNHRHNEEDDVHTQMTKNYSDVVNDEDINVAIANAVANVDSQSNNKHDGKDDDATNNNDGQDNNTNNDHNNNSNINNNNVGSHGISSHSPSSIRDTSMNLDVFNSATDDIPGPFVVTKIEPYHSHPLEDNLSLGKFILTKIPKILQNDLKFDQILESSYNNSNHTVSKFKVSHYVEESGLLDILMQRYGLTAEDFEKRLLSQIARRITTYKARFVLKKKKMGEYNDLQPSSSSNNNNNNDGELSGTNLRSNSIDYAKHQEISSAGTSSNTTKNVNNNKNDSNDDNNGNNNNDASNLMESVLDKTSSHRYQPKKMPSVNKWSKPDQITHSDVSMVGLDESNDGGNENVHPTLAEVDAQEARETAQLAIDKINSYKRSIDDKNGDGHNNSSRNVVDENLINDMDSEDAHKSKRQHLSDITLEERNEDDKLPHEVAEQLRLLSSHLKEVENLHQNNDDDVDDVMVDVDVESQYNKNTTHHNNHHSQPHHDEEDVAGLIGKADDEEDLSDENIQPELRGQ
Experimental: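 Universal 'all 10-mer' protein binding microarrays (Agilent AMADID 015681) probed with GST-tagged S. cerevisiae TFs (full-length or DBD) made by in vitro transcription/translation (PURExpress), about 100-200 nM. Bound TF was detected with fluorescent anti-GST. Each ungapped 8-mer (which stands for itself and its reverse complement) is scored by the PBM enrichment score (E-score), a modified Wilcoxon-Mann-Whitney statistic from -0.5 to +0.5, computed with the Universal PBM Analysis Suite. Scale: above 0.35 generally sequence-specific binding.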

Sequence | PBM E-score
ATCATACG | 0.315
CTGACATC | -0.0102
GTGGACAA | 0.133
CGTGATGC | 0.0552
ACCGTTTC | 0.0554
CCCGCTAG | -0.157
GCGTATGA | 0.0421
AATCGTAA | 0.145
ACGTGCAA | 0.21
GATAATAA | 0.24
CACGACAC | 0.296
GAAACTTC | 0.0521
ACCAAGAA | -0.00575
CGTGCCAG | 0.148
CTAGTGAG | -0.0339
GAGACGAA | 0.0822
GTCGCGAC | 0.32
ACCTGCAT | 0.013
AATGAAGT | -0.0259
GCTCACTA | 0.0163
CAGTGAGC | -0.118
CGACGTCA | 0.123
TAGTGACA | 0.414
CCGTACGA | 0.451
CATGTACG | 0.319

Sequence | PBM E-score
AGGTCAGC | -0.0373
CGTACAGC | -0.0515
ATCACTAA | 0.359
GGCGTACA | 0.0819
GTGATTAA | 0.249
CCTCGTGC | 0.00335
ACCCGGGT | -0.155
CGTACGTA | 0.266
ATACGGTC | 0.26
AACGTGCA | 0.0844
ACGACGGC | 0.164
CGTCGTGA | 0.351
ACGCGGAT | -0.024
GCTGATGA | 0.199
AGTGACAC | 0.382
AAATGAGG | 0.0174
AGCTACAA | -0.101
CTAGGGCA | -0.273
ATCGTCAG | 0.154
ATTACGGG | -0.0226
ATTCGTGA | 0.15
ATTCGTCA | 0.164
AGAGAAGA | 0.0299
GCTTCGCC | -0.147
AGTCACTA | 0.315

Sequence | PBM E-score
ACCAGTGG | -0.261
GCCACTAA | -0.149
ACACGGCG | 0.305
ACGATAAT | 0.303
CTGTCGGA | -0.123
CAATATCA | 0.283
ACGAAAAG | 0.218
ATGATGCC | 0.0807
AGTTCTTC | -0.0427
CATATCAA | 0.222
ACGTGATA | 0.318
ACCGTATC | 0.225
GCCGTTCA | 0.156
AAATATTA | 0.217
AGGTGAGG | 0.115
GACTGCGA | -0.206
GCGCTGTA | -0.132
ACGTCACC | 0.22
ACGCACGA | 0.389
CCGTACAG | 0.21
ACCGCTGA | -0.057
GCTGGTTA | -0.0104
CGTGACCA | 0.0961
GTCGTACA | 0.383
ATCAGGGA | -0.0561

Sequence | PBM E-score
GATTCGTA | 0.262
CGGCGTCA | -0.103
AGTGCGAA | -0.196
ACGAAAAA | 0.216
TATTATGA | 0.0866
AAATGATT | 0.275
CGAAGGCA | -0.148
GCACGACA | 0.338
GCGGAAAC | -0.206
AATCCAGT | 0.0412
AACGACAG | 0.196
ACCGTCAA | 0.143
AAATATCA | 0.376
AGCCGTAC | 0.238
CGGGCGGA | -0.157
ACCGTACC | 0.118
ATTCGTCC | 0.296
CTCATTTA | 0.0543
GGCGTCAA | -0.206
CGTACTAC | 0.274
AAATACGC | 0.0308
GATATAAC | 0.307
ATGATCTC | 0.296
GGATCACC | 0.247
GGTGATCA | 0.305

Sequence | PBM E-score
CTCGAGGC | -0.193
AGTGAAGA | 0.129
AGTACGGC | 0.224
TCTCTGCA | 0.0379
TAGCGATA | 0.347
ACTTAGGC | -0.111
AACATCAT | 0.309
ATCGTCGG | 0.218
ACAGAATC | -0.0766
CTTTATCA | 0.313
TTCACGAA | 0.267
TAACTCTA | -0.0858
ATGACAAT | 0.344
ACGCACAT | -0.00733
CGTGACAG | 0.319
GACGATTA | 0.31
CTCGTATA | 0.241
GCTGACAC | 0.0512
TAGTTCAA | -0.0129
AAAACGAA | 0.167
AATACGGC | 0.32
ATACGGCG | 0.384
GGACATAA | -0.032
GCGTGGCA | -0.0717
GCGTGTGA | -0.00541

Sequence | PBM E-score
ACATACTA | 0.109
AACGAACA | 0.215
ACGTATAG | 0.186
CAGACAAC | -0.0277
CGCCACCA | -0.138
CATGGCGG | -0.0941
ATTCGTCG | 0.31
CAGACGAA | 0.324
GGTGACAA | 0.423
ATCGTCTC | 0.25
GCTGATCA | 0.139
GATCACCC | 0.261
ATACGGAT | 0.297
GTTACTCA | 0.0462
AGTAGAAA | 0.168
CCCGGCCA | -0.267
GCCTAGAC | -0.11
CACTGAGA | -0.104
ATGATTTA | 0.296
CGTTACAG | -0.0224
CCGTATCA | 0.28
AAGGAACC | -0.053
AGGGAAGC | -0.197
AAGATATG | 0.283
CCACGCGG | -0.0923

Sequence | PBM E-score
CCCACGAA | 0.316
AGATTCCC | -0.0908
CAAATAGA | 0.0564
CTGGGCAA | -0.172
AGGATATC | 0.24
CATACGAG | 0.171
ATGATAGC | 0.24
CTGCCGTA | 0.122
CATTGTGC | -0.115
CGCGATTA | 0.0309
CGCACGAC | 0.242
CAGAAGGG | -0.136
ATGAGTCA | 0.0874
CCACCAGC | 0.0706
ACGCCGTC | 0.282
CCTCCGCC | -0.059
TACGACCA | 0.242
AACACAAC | -0.029
AGTATGCA | 0.111
GGTTGGAA | -0.166
ATTATCAA | 0.193
ATCGACTA | 0.029
ACCAAGCT | -0.00876
